Inconclusive results are not listed. The source made the active and inactive calls. Calls come from the whole dose curve; as a rule, active = well fitted inhibition curve with a large enough effect; inconclusive = small, poorly fitted or top-dose-only effect; inactive = flat fitted curve, though single readings scatter.
Columns and labels:
Assay in all cases: Cytotoxic Profiling of Annotated Libraries Using Quantitative High-Throughput Screening (AID 1296008); note: nearly all actives have a fitted effect of over 60% in size
Settings in all cases: Five cell lines viability, CellTiter-Glo ATP luminescence, 48-72 h; max response: active compounds read low
CRL-7250 = system: CRL-7250
Procedure, shortened: (§1)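 Cytotoxicity was measured as CellTiter-Glo ATP luminescence, read after 10 min at room temperature. Compound treatment of the cells lasted 48 or 72 hr at 37 degrees Celsius in a qHTS format.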

HEK293 = system: HEK293
Procedure, shortened: as §1

HaCat = system: HaCat
Procedure, shortened: as §1

KB-3-1 = system: KB-3-1
Procedure, shortened: as §1

NIH3T3 = system: NIH3T3
Procedure, shortened: as §1

Measured: max response
% is set by controls: 0 for no effect and ±100 for the full control effect.

C/C=C1\[C@H](O[C@@H]2O[C@H](CO)[C@@H](O)[C@H](O)[C@H]2O)OC=C(C(=O)O)[C@H]1CC(=O)OCCc1ccc(O)cc1
inactive: CRL-7250 -6.03% | HEK293 -5.51% | HaCat | KB-3-1 -0.266% | NIH3T3

CCCNCCOc1ccc(NC(=O)c2c[nH]c3c2C(=O)CCC3)cc1F
inactive: CRL-7250 -8.08% | HEK293 -31.5% | HaCat -4.5% | KB-3-1 6.85% | NIH3T3

CCN1CCN(C(=O)N[C@@H](C(=O)N[C@@H]2C(=O)N3[C@@H]2SC(C)(C)[C@@H]3C(=O)O)c2ccccc2)C(=O)C1=O
inactive: CRL-7250 -7% | HEK293 -6.17% | HaCat | KB-3-1 | NIH3T3

CC(C/C=C/C(C)(C)O)C1CCC(C)(O)C(O)C1 (stereo not given)
inactive: CRL-7250 | HEK293 2.47% | HaCat 0.0762% | KB-3-1 | NIH3T3

COc1cc(C(CO)CO[C@@H]2O[C@H](CO)[C@@H](O)[C@H](O)[C@H]2O)ccc1O (stereo not given in full)
inactive: CRL-7250 -15.6% | HEK293 | HaCat -35.5% | KB-3-1 5.97% | NIH3T3 -7.99%

OCC(O)C(c1c[nH]c2ccccc12)c1c[nH]c2ccccc12 (stereo not given)
inactive: CRL-7250 | HEK293 -8.71% | HaCat | KB-3-1 | NIH3T3 1.42%

COc1cc2c(c(O)c1OC/C=C(\C)CC/C=C(/C)CCC=C(C)C)CN(C(CCC(=O)O)C(=O)O)C2=O (stereo not given)
inactive: CRL-7250 | HEK293 2.31% | HaCat | KB-3-1 3.38% | NIH3T3 -3.47%

CCC(C)/C=C(C)/C=C/C1=CC2=C(Cl)C(=O)C(C)(OC(C)=O)C(=O)C2=CN1C(CCC(=O)O)C(=O)O (stereo not given)
inactive: CRL-7250 -2.2% | HEK293 -1.69% | HaCat | KB-3-1 | NIH3T3

C[C@@H]1O[C@@H](O[C@H]2[C@H](O[C@H]3[C@H](O[C@H]4CC[C@@]5(C)C(CC[C@]6(C)C5CC=C5[C@@H]7CC(C)(C)CC(=O)[C@]7(C)CC[C@]56C)[C@@]4(C)CO)O[C@H](C(=O)O)[C@@H](O)[C@@H]3O)O[C@H](CO)[C@H](O)[C@@H]2O)[C@H](O)[C@H](O)[C@H]1O (stereo not given in full)
inactive: CRL-7250 -2.01% | HEK293 -1.03% | HaCat | KB-3-1 | NIH3T3 0.221%

COC(=O)C1=COC(O[C@@H]2O[C@H](COC(=O)/C=C/c3ccc(O)cc3)[C@@H](O)[C@H](O)[C@H]2O)C2C(CO)=CCC12 (stereo not given in full)
inactive: CRL-7250 | HEK293 -1.21% | HaCat | KB-3-1 | NIH3T3 2.77%

CC(C)(O)C(O)C(=O)OCc1ccc(O[C@@H]2O[C@H](CO)[C@@H](O)[C@H](O)[C@H]2O)cc1 (stereo not given in full)
inactive: CRL-7250 -9.18% | HEK293 2.94% | HaCat | KB-3-1 | NIH3T3 -2.16%

C[C@@H]1CC[C@]2(C(=O)O)CC[C@]3(C)C(=CCC4[C@@]5(C)C[C@@H](O)[C@H](O)[C@@](C)(CO)C5CC[C@]43C)C2[C@H]1C (stereo not given in full)
inactive: CRL-7250 -10.8% | HEK293 4.76% | HaCat | KB-3-1 3.75% | NIH3T3

O=C(OC[C@H]1O[C@H](O[C@]2(CO)O[C@H](CO)[C@@H](O)[C@@H]2O)[C@H](O)[C@@H](O)[C@@H]1O)c1ccc(O)cc1
inactive: CRL-7250 -3.61% | HEK293 1.1% | HaCat | KB-3-1 0.316% | NIH3T3 -10.5%

CC1=C2C[C@@]3(C)[C@@H](CCC[C@@H]3C)C[C@@]2(O)OC1=O
inactive: CRL-7250 | HEK293 -2.55% | HaCat | KB-3-1 8.04% | NIH3T3

C=C(CCO)C(=O)OCC1OCC(OC(=O)C(=C)CCO[C@@H]2O[C@H](COC(=O)C(=C)CCO[C@@H]3O[C@H](CO)[C@@H](O)[C@H](O)[C@H]3O)[C@@H](O)[C@H](O)[C@H]2O)C(O)C1O (stereo not given in full)
inactive: CRL-7250 0.815% | HEK293 | HaCat -17.9% | KB-3-1 0.844% | NIH3T3 3.62%

Nc1nc(COC(=O)c2ccc([N+](=O)[O-])cc2)nc(Nc2ccccc2)n1
inactive: CRL-7250 -7.38% | HEK293 -16.5% | HaCat -9.19% | KB-3-1 -4.58% | NIH3T3

CC1=C[C@@H]2[C@H]3[C@@H]4O[C@@](C)(CC[C@H]4O)[C@H]3CC(=O)[C@]23C(=O)N[C@@H](CC(C)C)[C@@H]3[C@@H]1C
inactive: CRL-7250 | HEK293 4.29% | HaCat | KB-3-1 9.19% | NIH3T3

CC(=O)OC1CC2C(C)(C)C(=O)C=CC2(C)C2CC(=O)C3=C(CCC3C3=CC(O)OC3=O)C12C (stereo not given)
inactive: CRL-7250 3.26% | HEK293 2.36% | HaCat inactive; activator | KB-3-1 | NIH3T3 0.622%

C[C@@H]1O[C@@H](OC(=O)Cc2ccccc2)[C@H](O)[C@H](O)[C@H]1O
inactive: CRL-7250 2.73% | HEK293 -2.15% | HaCat | KB-3-1 6.7% | NIH3T3

Cc1cc(C(=O)N2Cc3cnn(C)c3Nc3ccccc32)ccc1CNC(=O)N1CCN(Cc2cc(O)cc(O)c2)CC1
inactive: CRL-7250 | HEK293 -0.745% | HaCat | KB-3-1 | NIH3T3 -0.633%

C=C1[C@H](OC(C)=O)[C@H]2[C@@H](OC(=O)c3ccccc3)[C@@H](C)C[C@]2(O)[C@@H](OC(C)=O)[C@H](C)/C=C/C(C)(C)C(=O)[C@H](OC(C)=O)[C@H]1OC(C)=O
inactive: CRL-7250 3.14% | HEK293 -5.03% | HaCat | KB-3-1 | NIH3T3 3.53%

CCCCOc1nc(N)c2c(n1)N(Cc1cccc(CN3CCCC3)c1)CC(=O)N2
inactive: CRL-7250 | HEK293 -3.01% | HaCat | KB-3-1 -3.08% | NIH3T3

N#Cc1cc(-c2n[nH]c(-c3ccncc3)n2)ccn1
inactive: CRL-7250 -0.428% | HEK293 -15.1% | HaCat | KB-3-1 -1.34% | NIH3T3 0.552%

Cc1onc(-c2c(Cl)cccc2Cl)c1CC(=O)NCc1ccc(OCC(F)(F)F)nc1
inactive: CRL-7250 0.479% | HEK293 -15.1% | HaCat 1.93% | KB-3-1 | NIH3T3

Cc1cc(CO)c(O)c(C(=O)CC2CC(=O)NC(=O)C2)c1
inactive: CRL-7250 | HEK293 4.74% | HaCat -10.8% | KB-3-1 | NIH3T3

Cc1ncc(Cl)cc1NCc1ccc(C(=O)NC(CC2CCCC2)C(=O)NC2CC2)s1 (stereo not given)
inactive: CRL-7250 | HEK293 -15.8% | HaCat -11.9% | KB-3-1 -1.73% | NIH3T3

Cc1ccc2nc(NC(=O)CSc3nc4c(c(=O)n3-c3ccc(F)cc3)SCC4)sc2c1
inactive: CRL-7250 -14.2% | HEK293 -0.604% | HaCat 1.13% | KB-3-1 9.39% | NIH3T3

O=C(/C=C/c1ccc(O)c(O)c1)O[C@H]1[C@H](OC2CCCCC2O)O[C@H](CO)[C@@H](O)[C@@H]1O (stereo not given in full)
inactive: CRL-7250 -3.22% | HEK293 -0.453% | HaCat -16.7% | KB-3-1 -3.21% | NIH3T3

COc1ccc(C2C(C(=O)O)C(C(=O)O)C2c2ccc(OC)cc2O[C@@H]2O[C@H](CO)[C@@H](O)[C@H](O)[C@H]2O)c(O[C@@H]2O[C@H](CO)[C@@H](O)[C@H](O)[C@H]2O)c1 (stereo not given in full)
inactive: CRL-7250 -9.53% | HEK293 -17.5% | HaCat 0.767% | KB-3-1 -1.86% | NIH3T3

CC12CC(c3ccoc3)OC(=O)C1CCC1(C)C2CCC(O)C1(C)O (stereo not given)
inactive: CRL-7250 | HEK293 0.137% | HaCat | KB-3-1 6.59% | NIH3T3

CC(C)(C)NS(=O)(=O)c1ccc(-c2ccc3[nH]nc(N)c3c2)cc1
inactive: CRL-7250 -6.71% | HEK293 -2.12% | HaCat -19% | KB-3-1 8.07% | NIH3T3

CC1=CC(=O)CC(C)(C)C1CO[C@@H]1O[C@H](CO)[C@@H](O)[C@H](O)[C@H]1O (stereo not given in full)
inactive: CRL-7250 -5.79% | HEK293 -1.36% | HaCat | KB-3-1 7.69% | NIH3T3 -1.71%

OC[C@H]1O[C@@H](OCCc2ccccc2)[C@H](O[C@@H]2OC[C@@H](O)[C@H](O)[C@H]2O)[C@@H](O)[C@@H]1O
inactive: CRL-7250 | HEK293 4.26% | HaCat | KB-3-1 9.19% | NIH3T3

C[C@@H]1CC[C@]2(C(=O)O)CC[C@]3(C)C(=CCC4[C@@]5(C)C[C@@H](O)[C@@H](O)C(C)(C)C5CC[C@]43C)C2[C@]1(C)O (stereo not given in full)
inactive: CRL-7250 -1.23% | HEK293 | HaCat -10.3% | KB-3-1 9.05% | NIH3T3 -8.5%

C[C@@H]1CC[C@]2(C(=O)O[C@@H]3O[C@H](CO[C@@H]4O[C@H](CO)[C@@H](O[C@@H]5O[C@@H](C)[C@H](O)[C@@H](O)[C@H]5O)[C@H](O)[C@H]4O)[C@@H](O)[C@H](O)[C@H]3O)CC[C@]3(C)C(=CCC4[C@@]5(C)C[C@@H](O)[C@H](O)[C@@](C)(CO)C5CC[C@]43C)C2[C@H]1C (stereo not given in full)
inactive: CRL-7250 -0.89% | HEK293 -0.975% | HaCat | KB-3-1 3.97% | NIH3T3 1.43%

CC(=O)OC1C(O)/C(C)=C\C2C(OC(=O)c3ccccc3)C(C)CC2(OC(C)=O)C(OC(C)=O)C(C)/C=C/C(C)(C)C1OC(C)=O (stereo not given)
inactive: CRL-7250 -1.02% | HEK293 -2.9% | HaCat | KB-3-1 7.33% | NIH3T3

C=C(C)[C@@]1(O)C[C@@]2(C)C(=CC1=O)CC[C@@H](O)[C@@H]2C
inactive: CRL-7250 3.28% | HEK293 4.61% | HaCat | KB-3-1 -1.96% | NIH3T3

C[C@H]1CC(=O)C2=C(C1)C(O)C(O)[C@@]1(O)[C@H]2C(=O)c2cccc(O)c2[C@@H]1O (stereo not given in full)
inactive: CRL-7250 -10.1% | HEK293 3.36% | HaCat | KB-3-1 | NIH3T3 3.59%

From PubChem BioAssay (NCATS)
